Bioassay records: PubChem BioAssay, several laboratories
An excerpt weighted towards active compounds, which were near 1.1% of everything screened.
Yp Topo-I inh – blocks Yersinia pestis topoisomerase I activity. activity, % at 10 µM. Y. pestis Topo-I cleavage product accumulation, plate reader. actives 0.064% (n = 360,000); in the data active = activity above about 50%, passing the limit was not always enough
CCHF vOTU inh-1 – blocks the CCHF virus ovarian tumor domain protease | CCHFV vOTU protease, Pep-AMC fluorescence | inhibition, % at 11.5 µM | actives 0.55% (n = 370,000); also: 0% = vehicle wells with enzyme and 100% = no enzyme wells
PrPC TRFRET – reduces human prion protein on the cell surface; inhibition, % at 13.8 µM; cell surface PrPC, TR-FRET read-out; P04156; AID 720596; actives 0.43% (n = 370,000); in the data active = inhibition above about 24%; also: 0% = median of the test wells and 100% = reference compound wells
BH1578 lux ind – quorum light induction in luxS cqsA deficient V. cholerae | V. cholerae BH1578 lux reporter, luminescence, 6 h | activation, % at 18.7 µM | actives 0.16% (n = 350,000); in the data active = activation mostly above about 9.7%, no sharp cut-off
CCHF vOTU inh-2 – CCHFV vOTU protease inhibition, confirmation. inhibition, % at 11.5 µM. shares compounds with CCHF vOTU inh-1. actives 17% (n = 1,900). Recombinant CCHFV vOTU, Pep-AMC fluorescence
Numbers without * were called inactive; i = inactive; nt = no result shown. Rule as the data show it, unless noted: active = inhibition above about 30%; inactive = the rest.

SMILES | Yp Topo-I inh | CCHF vOTU inh-1 | PrPC TRFRET | BH1578 lux ind | CCHF vOTU inh-2
C/C(=N\NC(=S)NC1CCCCC1)c1cccs1 | -8.0 | -5.5 | 2.3 | i | nt
CCc1ccc(OCC(=O)Nc2ccc(S(=O)(=O)Nc3cc(C)on3)cc2)c(Br)c1 | 26.8 | 44.0* | -0.4 | i | 1.8
CC(=O)N1c2ccccc2N=C(c2ccc(C(F)(F)F)cc2)C1C(=O)NC(C)C (stereo not drawn) | nt | 29.8* | 2.5 | nt | -14.5
CC(C)(C)c1ccc(Cn2nnc3c(=O)[nH]c(C4CCCN(C(=O)Cc5cccs5)C4)nc32)cc1 (stereo not drawn) | 1.3 | 31.1* | 0.4 | -3.7 | 4.2
CC1Cc2nc(SCC(=O)NCc3ccco3)n(-c3ccccc3)c(=O)c2S1 (stereo not drawn) | 11.9 | 29.5* | -0.4 | -1.2 | 0.1
C[N+]1(C)CCC(=C2c3ccccc3CC(=O)c3sccc32)CC1 | -0.6 | 32.5* | -11.0 | -0.1 | 18.6
S=C(Nc1ccc2nsnc2c1)N1CCCC1 | 0.9 | 104.8* | -24.1 | i | -12.3
Cc1cc(C)cc(OCC(=O)N2N=C(C(F)(F)F)CC2(O)C(C)(C)C)c1 (stereo not drawn) | 39.9 | 30.0* | 3.1 | i | 11.6
Cc1csc(NC(=O)CSc2ncnc3ccccc23)n1 | 10.5 | 4.1 | 17.9 | i | nt
NC(N)=NN=Cc1ccnc2ccccc12 | nt | 1.8 | -18.0 | nt | nt
Cc1ccc(S(=O)(=O)N2C(c3ccc(Cl)c(Cl)c3)CC=C(C(=O)O)C2c2cccc(Cl)c2)cc1 (stereo not drawn) | nt | -6.9 | -0.3 | nt | nt
O=C(CSC1=NCCS1)Nc1ccc2ccccc2c1 | 7.9 | 5.6 | 3.1 | i | nt
CCOC(=O)C1CCN(C2=C(NS(=O)(=O)c3ccc(Br)cc3)C(=O)c3ccccc3C2=O)CC1 | 27.7 | 44.8* | -67.3 | 0.2 | 19.4
O=C(CSc1nc(=O)n(CCCN2CCOCC2)c2c1CCC2)Nc1ccc(F)cc1F | 16.5 | 32.3* | 3.9 | -0.5 | -17.5
CCCOC(=O)CSC1=C(C#N)C(c2ccccc2Cl)CC(=O)N1 (stereo not drawn) | 11.1 | -7.0 | 12.4 | -0.2 | nt
CCOC(=O)CNC(=O)CSc1nc(Cc2cccs2)nc2ccccc12 | -14.0 | -22.8 | -3.3 | -6.7 | nt
COC(=O)CSc1nnc(-c2ccc(OC)cc2OC)o1 | -0.4 | -9.5 | 1.6 | i | nt
COc1ccccc1CCn1cnc(-c2ccccc2OC)c1C(C)C | nt | 26.0 | 16.6 | nt | nt
COc1ccc(OC)c2c1cc(C(=O)N[C@H](C(=O)N1CCC(C(=O)O)CC1)C(C)C)n2C | 0.9 | 35.7* | 0.7 | i | 20.0
COc1ccc(C(O)c2nc(-c3ccoc3)cs2)cc1 (stereo not drawn) | -1.1 | 29.7* | 2.6 | i | -20.4
C[C@@H]1C[C@@H]2O[C@H]2CCCCC(=O)Cc2cc(O)cc(O)c2C(=O)O1 | nt | 6.0 | -1.2 | nt | nt
Cc1cc(SC2CCOC2=O)nc2ccccc12 (stereo not drawn) | -10.7 | -0.3 | -0.1 | -0.4 | nt
CC1=NN(c2cccc(Cl)c2)C(=O)C1 | -14.8 | 44.5* | -13.8 | -0.2 | 2.4
c1ccc2c(-c3nnc(SCc4cn5ccccc5n4)o3)c[nH]c2c1 | 14.3 | -5.1 | 0.6 | -5.3 | nt
CN(C(=O)c1ccc(NC(=O)Cc2cccc(NC(=O)C3CCN(C(=O)C4CCCCC4)CC3)c2)cc1)C1CC1 | 28.8 | 34.5* | -6.5 | -0.8 | -21.3
SMILES | Yp Topo-I inh | CCHF vOTU inh-1 | PrPC TRFRET | BH1578 lux ind | CCHF vOTU inh-2
Cc1cc(C(=O)NNC(=O)Nc2ccc(Cl)cc2)no1 | 4.7 | -2.0 | 0.6 | 0.2 | nt
CCN(CC)c1ccc(CNc2nc3ccccc3n2CCN2CCCCC2)cc1 | 16.9 | 29.6* | 7.8 | -0.6 | 0.9
CCc1ccc(CN(C)C(=O)c2cc(COc3cc(C)c(Cl)c(C)c3)on2)nc1 | 36.5 | 30.1* | -3.0 | -0.2 | -5.6
CC(=O)Nc1ccc(S(=O)(=O)NC2(C(F)(F)F)NC(=O)N(CC(C)C)C2=O)cc1 (stereo not drawn) | 3.1 | -7.4 | 4.0 | -0.5 | nt
COc1ccccc1N(C)S(=O)(=O)c1ccc(C(=O)Nc2cccc(S(=O)(=O)N3CCOCC3)c2)cc1 | 9.7 | 34.9* | 4.6 | i | -13.4
Cc1ccc(CNC(=O)CSc2nc(=O)n3ccc(C)cc3n2)cc1 | 1.4 | 40.1* | -3.3 | 0.5 | 5.2
Cc1ccc(C)c(S(=O)(=O)Nc2cc(SCC(=O)O)c(O)c3ccccc23)c1 | 4.7 | nt | nt | -0.3 | nt
COc1ccc(NS(=O)(=O)c2c(F)cccc2F)cc1S(=O)(=O)N1CCOCC1 | 6.5 | 14.5 | -4.2 | -0.7 | nt
O=C(O)COc1ccccc1/C=N/NC(=O)Cc1csc(Nc2cccc(C(F)(F)F)c2)n1 | 23.1 | 31.9* | -7.1 | i | -2.1
COc1cccc(OCc2cc(C(=O)N(C)C3CCOCC3)no2)c1 | 9.0 | 29.7* | 0.7 | 2.3 | -9.5
CCc1ccc(S(=O)(=O)Nc2cc(SCC(=O)O)c(O)c3ccccc23)cc1 | -5.2 | 114.1* | -14.4 | i | 100.7*
COc1ccc2c(c1)c(=O)oc1cc(O)ccc12 | -5.0 | -11.0 | 8.1 | -0.5 | nt
Cc1nc(N)nc(Cl)c1Cc1ccc(Cl)cc1 | 7.5 | -5.7 | -4.0 | i | nt
CNCc1ccccc1Sc1cc(O)ccc1O | -16.3 | 29.7* | -13.3 | -0.2 | 3.6
Cc1onc(-c2ccccc2Cl)c1C(=O)N1CCC(Cc2ccccc2)CC1 | 47.4 | 31.6* | 14.4 | -4.3 | -22.6
S=c1nc(-c2ccccc2)n(CCCN2CCOCC2)c2c1CCCC2 | 9.0 | -9.8 | -2.2 | -7.1 | nt
O=c1[nH]nc(CNc2ccc(C(F)(F)F)cc2)c2ccccc12 | 5.4 | 1.9 | -1.5 | i | nt
COC(=O)c1ccc(C2c3c(oc4ccc(F)cc4c3=O)C(=O)N2CCO)cc1 (stereo not drawn) | -5.1 | -7.4 | -12.0 | -0.3 | nt
O=C(NCc1ccco1)C1CCN(S(=O)(=O)c2ccccc2C(F)(F)F)CC1 | 2.2 | 30.5* | -2.5 | 0.0 | -11.9
O=S(=O)(Nc1nc2ccccc2nc1Cl)c1ccccc1C(F)(F)F | 10.5 | 1.8 | 6.0 | -3.3 | nt
CCOC(=O)c1c(CN(CC)CC)n(-c2ccccc2)c2ccc(O)cc12 | 8.3 | -5.2 | -2.3 | -0.9 | nt
CC1CCC/C(=N\NC(=O)Nc2ccccc2)C1 (stereo not drawn) | -6.0 | 34.1* | 6.7 | -0.4 | -20.2
CCN1CCN(C2=C(NS(=O)(=O)c3ccccc3)C(=O)c3ccccc3C2=O)CC1 | -12.4 | 46.1* | -57.5 | 0.1 | 14.5
CCN1CCN(C2=C(NS(=O)(=O)c3ccc(Br)cc3)C(=O)c3ccccc3C2=O)CC1 | -5.6 | 78.1* | -48.9 | -0.2 | 19.0
O=C(CN1CCN(S(=O)(=O)c2cccc(F)c2)CC1)NCC1(N2CCOCC2)CCCCC1 | 29.6 | 3.6 | -3.9 | -1.6 | nt
CCCCN1C(=S)NC[C@@H]1c1ccccc1 | 3.7 | 33.3* | 9.5 | -0.5 | 3.7
